This passage reports outcome and AC50 results from PubChem BioAssay (EPA / NIEHS).

Records with an inconclusive call do not appear. Activity calls are given as the source filed them. How the source made its calls, unless noted: active means hit-call score of the fitted dose curve at least 0.9, where 1 is the maximum; inactive means score below 0.9.

The term AC50 denotes the concentration at which the activity in the assay is half-maximal.

The target of assay [1] is Oxysterols receptor LXR-alpha (Homo sapiens) (UniProt Q13133). The assay can be described thus: ATG_LXRa_TRANS: Attagene TRANS-FACTORIAL HepG2 Assay for human Liver X Receptor alpha (LXRa) (AID 2282980; active means hit-call score of the fitted dose curve at least 0.9, where 1 is the maximum). The following applies: HepG2 Attagene TRANS reporter, LXRa transactivation. In a few lines: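 In this multiplexed TRANS system, compounds act on HepG2 cells carrying GAL4-UAS reporter units and a receptor-GAL4 fusion for 24 h. Induced reporter RNA is amplified, fluorescently labelled and sized by capillary electrophoresis, with DMSO as baseline.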

A short description of assay [2]: ATG_M_06_TRANS: Attagene TRANS-FACTORIAL HepG2 Assay for M06 Transcription Factor (Internal Marker) (AID 2282983; active means hit-call score of the fitted dose curve at least 0.9, where 1 is the maximum;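 further: reporter transcript level by RT-PCR then capillary electrophoresis fluorescence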). The following applies: HepG2 Attagene TRANS M06 internal marker reporter. Summed up: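 Internal-marker background readout from a multiplexed TRANS reporter system in HepG2; 24 h dosing; mRNA induction quantified by RT-PCR plus capillary electrophoresis fluorescence; DMSO as negative control and baseline.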

The target in assay [3] is Nuclear receptor subfamily 4 group A member 2 (Homo sapiens) (UniProt P43354). Description: ATG_NURR1_TRANS: Attagene TRANS-FACTORIAL HepG2 Assay for human Nuclear Receptor Related Protein 1 (NURR1) (AID 2282985; active means hit-call score of the fitted dose curve at least 0.9, where 1 is the maximum). The following applies: HepG2 Attagene TRANS reporter, mRNA readout. Summed up:
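Transient transfection of HepG2, human liver cells, with multiple GAL4-UAS reporter transcription units. Cells dosed 24 h, RNA isolated, reverse-transcribed, PCR-amplified, FAM-labelled, HpaI-digested, sized by capillary electrophoresis. DMSO served as negative control.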

The target in assay [4] is Transcriptional activator Myb (Homo sapiens) (UniProt P10242). Description: ATG_Myb_CIS: Attagene CIS-FACTORIAL HepG2 Assay for human Myeloblastosis (Myb) Proto-Oncogene Transcription Factor (AID 2282986). To be noted: HepG2 Attagene CIS-FACTORIAL Myb reporter transcription; actives raise or lower the signal. Summed up:
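Steps: transfect HepG2 with cis-regulated reporter units; dose with chemical for 24 h; isolate RNA, reverse-transcribe, PCR-amplify and FAM-label reporter sequences; digest with HpaI; resolve by capillary electrophoresis. Activity fitted in both directions relative to DMSO.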

Assay [5] addresses Nuclear respiratory factor 1 (Homo sapiens) (UniProt Q16656). Description: ATG_NRF1_CIS: Attagene CIS-FACTORIAL HepG2 Assay for human Nuclear Respiratory Factor 1 (NRF1) Orphan Gene (AID 2282987). To be noted: HepG2 NRF1 cis-element reporter, Attagene multiplex; actives raise or lower the signal. Summed up: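 Fluorescence intensity of labelled reporter cDNA fragments, resolved by capillary electrophoresis, served as readout for NRF1 cis-element activity. Transiently transfected HepG2 cells were dosed for 24 hours; activity in either direction was fitted against DMSO negative control.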

Assay [6] addresses Myc proto-oncogene protein (Homo sapiens) (UniProt P01106). The assay can be described thus: ATG_Myc_CIS: Attagene CIS-FACTORIAL HepG2 Assay for human Myelocytomatosis (Myc) Proto-Oncogene Transcription Factor (AID 2282990). To be noted: HepG2, Attagene cis-reporter transcription factor activity; actives raise or lower the signal. In a few lines:
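Cells of the HepG2 human liver line bear multiple cis-driven reporter transcription units. Reporter mRNA after 24 h exposure is reverse-transcribed, amplified, labelled and resolved by capillary electrophoresis, with gain- or loss-of-signal fitting relative to DMSO.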

The nature of assay [7]: ATG_NF_kB_CIS: Attagene CIS-FACTORIAL HepG2 Assay for human Nuclear Factor Kappa B (NF-kB) (AID 2282991). To be noted: HepG2 Attagene cis-factorial NF-kB reporter mRNA; actives raise or lower the signal. Summed up:
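Endogenous transcription factor activity in HepG2 was captured via cis-regulated reporter constructs; after 24 h dosing, reporter mRNA was reverse-transcribed, amplified, fluorescently labelled and sized by capillary electrophoresis, with activity fitted bidirectionally relative to DMSO.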

Assay [8] is described as follows: ATG_NRF2_ARE_CIS: Attagene CIS-FACTORIAL HepG2 Assay for human Nuclear Factor Erythroid 2 Related Factor 2 (NFR2) response to Antioxidant Response Elements (ARE) (AID 2282992).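 On AC50: reporter mRNA level measured by RT-PCR and capillary electrophoresis fluorescence.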 To be noted: HepG2 Attagene ARE/NRF2 reporter, transcription factor activity; actives raise or lower the signal. Summed up: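 HepG2 cells transiently transfected with multiplexed cis-element reporter constructs, 24 h after chemical dosing; reporter mRNA quantified by RT-PCR, fluorescent primer extension, HpaI digestion and capillary electrophoresis. Bidirectional fit relative to DMSO.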

A short description of assay [9]: ATG_Oct_MLP_CIS: Attagene CIS-FACTORIAL HepG2 Assay for human Octamer-Binding Transcription Factor (Oct) (AID 2282993). The following applies: HepG2 Attagene cis-factorial Oct reporter, mRNA; actives raise or lower the signal. In a few lines:
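Multiplexed cis-reporter assay in human liver HepG2 cells, 24 h incubation. Reporter RNA amplified and labelled, then resolved by capillary electrophoresis; DMSO serves as negative control and baseline.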

Assay [10] concerns the target Cellular tumor antigen p53 (Homo sapiens) (UniProt P04637). Description: ATG_p53_CIS: Attagene CIS-FACTORIAL HepG2 Assay for human p53 Transcription Factor (AID 2282994). To be noted: HepG2 p53 cis-element reporter, Attagene mRNA; actives raise or lower the signal. In a few lines:
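HepG2 cells transiently transfected with cis-regulated multiple reporter transcription units, dosed 24 h. Reporter mRNA measured by RT-PCR, 6-FAM primer extension, HpaI digestion and capillary electrophoresis; bidirectional fit relative to DMSO.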

Assay [11] can be described thus: ATG_M_32_TRANS: Attagene TRANS-FACTORIAL HepG2 Assay for M32 Transcription Factor (Internal Marker) (AID 2282984; active means hit-call score of the fitted dose curve at least 0.9, where 1 is the maximum;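 further: transcript level of a background control reporter unit measured by RT-PCR and capillary electrophoresis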). To be noted: HepG2 Attagene TRANS M32 internal marker reporter. In a few lines:
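Measures reporter mRNA induction in human HepG2 liver cells after 24 h chemical treatment. Transcripts from transiently transfected GAL4-UAS reporter units are amplified, fluorescently labelled and sized by capillary electrophoresis; gain of signal relative to DMSO.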

Assay [12] can be described thus: ATG_NFI_CIS: Attagene CIS-FACTORIAL HepG2 Assay for human Nuclear Factor I (NFI) (AID 2282989). The following applies: HepG2 cis-regulatory reporter, NFI response element transcription; actives raise or lower the signal. In a few lines:
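HepG2, transient MRTU, 24 h exposure; RNA→cDNA→PCR→FAM label→HpaI→CE fluorescence. Bidirectional fit, DMSO = baseline.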

Assay [13] concerns the target Hepatocyte nuclear factor 4-alpha (Homo sapiens) (UniProt P41235). The assay can be described thus: ATG_HNF4a_TRANS: Attagene TRANS-FACTORIAL HepG2 Assay for human Hepatocyte Nuclear Factor 4 alpha (HNF4a) (AID 2282982; active means hit-call score of the fitted dose curve at least 0.9, where 1 is the maximum). To be noted: HepG2 HNF4a transactivation reporter, mRNA readout. In a few lines: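 Readout is fluorescent reporter-transcript fragments resolved by capillary electrophoresis after RT-PCR from HepG2 cells dosed for 24 h. Cells carried transfected GAL4-UAS reporter constructs measuring exogenous NR-GAL4 chimera activity; DMSO served as baseline.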

Assay [14] can be described thus: BSK_3C_TissueFactor: BioMAP Diversity Plus: 3C Assay for Tissue Factor Biomarker Activity (AID 2282997). To be noted: BioMAP 3C HUVEC, tissue factor biomarker readout; actives raise or lower the signal. Summed up: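 Endothelial monolayers (human umbilical vein, primary) are dosed, incubated 24 h, and assayed for Tissue Factor by ELISA; DMSO serves as negative control for bidirectional fitting.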

Assay [15] in a line: BSK_3C_uPAR: BioMAP Diversity Plus: 3C Assay for Urokinase-type plasminogen activator receptor (uPAR) Biomarker Activity (AID 2282998). To be noted: BioMAP 3C HUVEC, uPAR biomarker ELISA; actives raise or lower the signal. In a few lines:
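Dose primary human umbilical vein endothelial cells, incubate 24 h, measure cell-surface uPAR by ELISA, then fit the signal in both directions against the DMSO negative control.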
(In general: An ELISA detects its analyte on a solid surface through an enzyme-linked reagent.)

Assay [16] in a line: BSK_3C_VCAM1: BioMAP Diversity Plus: 3C Assay for Vascular cell adhesion molecule 1 (VCAM1) Biomarker Activity (AID 2282999). To be noted: BioMAP 3C HUVEC, VCAM1 ELISA, cytokine-stimulated; actives raise or lower the signal. In a few lines:
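Endothelial cells from human umbilical vein are treated with test chemical. At 24 h, VCAM-1 is measured by ELISA, and responses in either direction are fitted relative to DMSO.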

Assay [17] can be described thus: BSK_4H_Eotaxin3: BioMAP Diversity Plus: 4H Assay for Eotaxin 3 Biomarker Activity (AID 2283000). To be noted: primary human endothelial cells (HUVEC); actives raise or lower the signal. Summed up: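 ELISA quantitation of CCL26 (Eotaxin-3) protein from chemically dosed human vascular endothelial cells at 24 h; increases and decreases both scored relative to DMSO-treated baseline.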

Sequence of Oxysterols receptor LXR-alpha (Homo sapiens) (Q13133 whole entry, looked up, the tested form may be a part): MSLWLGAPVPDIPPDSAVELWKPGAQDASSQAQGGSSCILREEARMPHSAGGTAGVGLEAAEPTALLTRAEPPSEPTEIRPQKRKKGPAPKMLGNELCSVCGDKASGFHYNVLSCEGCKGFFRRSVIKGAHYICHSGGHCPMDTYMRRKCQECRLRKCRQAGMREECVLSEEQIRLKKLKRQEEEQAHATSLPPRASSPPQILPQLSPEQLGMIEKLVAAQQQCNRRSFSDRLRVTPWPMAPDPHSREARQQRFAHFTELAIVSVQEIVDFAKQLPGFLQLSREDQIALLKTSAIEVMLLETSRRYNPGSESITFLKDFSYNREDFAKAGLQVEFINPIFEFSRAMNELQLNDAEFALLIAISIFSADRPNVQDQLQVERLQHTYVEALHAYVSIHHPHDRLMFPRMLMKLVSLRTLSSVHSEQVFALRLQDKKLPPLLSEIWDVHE
Sequence of Nuclear respiratory factor 1 (Homo sapiens) (Q16656 whole entry, looked up, the tested form may be a part): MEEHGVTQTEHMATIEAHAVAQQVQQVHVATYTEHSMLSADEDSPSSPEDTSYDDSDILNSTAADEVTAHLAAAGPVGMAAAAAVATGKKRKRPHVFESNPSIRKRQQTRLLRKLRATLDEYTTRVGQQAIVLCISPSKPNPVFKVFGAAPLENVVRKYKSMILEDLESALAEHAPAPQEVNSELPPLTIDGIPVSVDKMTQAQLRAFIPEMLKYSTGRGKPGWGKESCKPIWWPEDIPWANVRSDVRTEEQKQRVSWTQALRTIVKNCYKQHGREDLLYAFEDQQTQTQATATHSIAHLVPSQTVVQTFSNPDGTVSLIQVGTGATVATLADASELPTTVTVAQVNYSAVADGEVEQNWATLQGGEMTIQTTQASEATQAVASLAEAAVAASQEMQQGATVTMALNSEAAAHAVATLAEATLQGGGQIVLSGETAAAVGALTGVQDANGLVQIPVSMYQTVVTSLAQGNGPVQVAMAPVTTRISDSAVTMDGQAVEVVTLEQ
Sequence of Myc proto-oncogene protein (Homo sapiens) (P01106 whole entry, looked up): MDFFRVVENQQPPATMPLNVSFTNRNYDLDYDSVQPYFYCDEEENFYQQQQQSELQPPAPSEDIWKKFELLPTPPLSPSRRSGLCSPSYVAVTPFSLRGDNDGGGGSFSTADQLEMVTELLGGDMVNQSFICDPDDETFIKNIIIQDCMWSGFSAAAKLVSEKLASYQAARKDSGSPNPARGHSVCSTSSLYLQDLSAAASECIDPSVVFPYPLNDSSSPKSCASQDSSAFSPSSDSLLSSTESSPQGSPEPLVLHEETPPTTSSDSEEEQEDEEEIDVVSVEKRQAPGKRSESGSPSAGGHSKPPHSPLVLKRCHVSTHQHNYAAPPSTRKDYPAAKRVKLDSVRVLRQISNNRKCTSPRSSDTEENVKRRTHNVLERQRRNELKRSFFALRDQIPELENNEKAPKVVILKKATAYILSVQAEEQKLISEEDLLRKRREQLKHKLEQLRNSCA
Sequence of Cellular tumor antigen p53 (Homo sapiens) (P04637 whole entry, looked up): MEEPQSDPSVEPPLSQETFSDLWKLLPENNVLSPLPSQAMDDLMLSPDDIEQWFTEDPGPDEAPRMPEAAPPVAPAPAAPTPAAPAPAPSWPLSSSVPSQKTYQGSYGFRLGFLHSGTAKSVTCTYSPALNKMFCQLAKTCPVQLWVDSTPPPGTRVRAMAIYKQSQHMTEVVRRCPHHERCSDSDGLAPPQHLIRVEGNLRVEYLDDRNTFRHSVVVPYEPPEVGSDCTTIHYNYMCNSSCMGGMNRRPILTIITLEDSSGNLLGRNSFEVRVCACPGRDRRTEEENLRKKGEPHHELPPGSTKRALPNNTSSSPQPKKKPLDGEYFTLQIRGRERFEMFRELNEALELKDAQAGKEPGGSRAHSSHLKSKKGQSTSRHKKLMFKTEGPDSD
Sequence of Transcriptional activator Myb (Homo sapiens) (P10242 whole entry, looked up): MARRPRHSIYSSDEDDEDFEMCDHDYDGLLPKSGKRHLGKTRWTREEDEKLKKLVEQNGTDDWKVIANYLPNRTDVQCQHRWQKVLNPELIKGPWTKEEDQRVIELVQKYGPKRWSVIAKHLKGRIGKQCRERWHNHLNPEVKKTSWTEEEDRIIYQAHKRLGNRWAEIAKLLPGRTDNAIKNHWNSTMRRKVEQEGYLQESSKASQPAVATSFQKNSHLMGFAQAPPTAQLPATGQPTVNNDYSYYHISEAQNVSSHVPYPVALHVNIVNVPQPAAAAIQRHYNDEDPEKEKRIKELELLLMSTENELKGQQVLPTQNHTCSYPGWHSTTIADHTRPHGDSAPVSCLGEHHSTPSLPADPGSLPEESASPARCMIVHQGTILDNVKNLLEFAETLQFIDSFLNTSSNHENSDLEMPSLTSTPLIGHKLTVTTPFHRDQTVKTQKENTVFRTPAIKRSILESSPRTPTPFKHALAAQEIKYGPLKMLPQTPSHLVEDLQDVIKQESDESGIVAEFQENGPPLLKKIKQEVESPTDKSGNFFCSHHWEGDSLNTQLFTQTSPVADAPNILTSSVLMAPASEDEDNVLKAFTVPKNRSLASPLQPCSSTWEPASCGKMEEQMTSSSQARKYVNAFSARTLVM
Sequence of Hepatocyte nuclear factor 4-alpha (Homo sapiens) (P41235 whole entry, looked up, the tested form may be a part): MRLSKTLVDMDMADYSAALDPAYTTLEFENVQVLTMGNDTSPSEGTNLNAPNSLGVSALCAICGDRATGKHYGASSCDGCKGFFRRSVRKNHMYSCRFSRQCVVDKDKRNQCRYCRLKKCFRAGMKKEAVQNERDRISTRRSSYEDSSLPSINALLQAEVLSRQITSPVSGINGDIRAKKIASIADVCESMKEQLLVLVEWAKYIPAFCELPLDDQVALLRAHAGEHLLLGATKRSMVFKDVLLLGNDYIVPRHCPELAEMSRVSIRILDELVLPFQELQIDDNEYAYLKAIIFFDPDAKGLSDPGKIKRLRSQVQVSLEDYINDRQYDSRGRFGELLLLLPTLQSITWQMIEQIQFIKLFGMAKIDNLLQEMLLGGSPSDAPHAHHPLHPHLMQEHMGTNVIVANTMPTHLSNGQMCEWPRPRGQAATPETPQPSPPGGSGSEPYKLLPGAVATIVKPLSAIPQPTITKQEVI
Sequence of Nuclear receptor subfamily 4 group A member 2 (Homo sapiens) (P43354 whole entry, looked up, the tested form may be a part): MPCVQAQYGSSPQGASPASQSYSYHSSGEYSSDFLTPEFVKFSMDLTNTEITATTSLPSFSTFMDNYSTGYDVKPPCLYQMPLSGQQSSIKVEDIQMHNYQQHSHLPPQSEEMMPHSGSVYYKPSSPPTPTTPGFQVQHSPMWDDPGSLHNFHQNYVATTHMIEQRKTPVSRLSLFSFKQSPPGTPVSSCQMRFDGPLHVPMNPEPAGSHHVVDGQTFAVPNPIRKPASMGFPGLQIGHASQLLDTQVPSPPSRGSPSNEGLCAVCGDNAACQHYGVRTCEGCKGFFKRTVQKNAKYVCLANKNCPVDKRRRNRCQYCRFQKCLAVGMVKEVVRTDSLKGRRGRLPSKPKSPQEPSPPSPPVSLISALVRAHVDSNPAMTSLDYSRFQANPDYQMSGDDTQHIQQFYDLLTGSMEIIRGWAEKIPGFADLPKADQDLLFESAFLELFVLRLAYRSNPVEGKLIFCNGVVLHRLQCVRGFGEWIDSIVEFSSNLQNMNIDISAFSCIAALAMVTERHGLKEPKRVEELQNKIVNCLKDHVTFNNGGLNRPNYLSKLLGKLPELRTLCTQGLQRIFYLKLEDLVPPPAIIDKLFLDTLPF

In the case of `CCCc1ccccc1O`, the molecule was classed as inactive in assay [1], in assay [2], in assay [3], in [4], in [5] and in assay [6]. In addition, the result in assay [7], in [8], in assay [9] and in assay [10] was inactive.
For `CC(C)=CCCC(C)=CCCC(C)=CCO`, the molecule was called inactive in assay [1], in [11], in assay [3], in [4], in assay [5] and in assay [12]. Moreover, the molecule was classed as inactive in assay [6], in assay [9] and in assay [10]. In assay [8], the AC50 is 18.8 µM (active).
As for `OCCOCCOCCOCCO`, the molecule was called inactive in [1], in [13], in assay [2], in [11], in assay [3] and in [4]. The molecule was called inactive in assay [5], in assay [12], in [6], in assay [7], in assay [8] and in assay [9]. For the same molecule, the outcome in assay [10] was inactive.
As for `CCCCOCCOCCOCCOCCO`, the result in assay [1], in assay [13], in [2], in assay [11], in assay [3] and in assay [4] was inactive. Besides, the molecule was classed as inactive in [5], in assay [12], in assay [6], in [8] and in [9].
`C=O`: the molecule was called inactive in assay [1], in assay [13], in [11], in assay [3], in assay [4] and in assay [5]. Moreover, the call in assay [12], in assay [6], in assay [7] and in assay [8] was inactive.
Consider `C=C(C)C(=O)O[C@H]1C[C@@H]2CC[C@@]1(C)C2(C)C`, for which the half-maximal activity concentration (AC50) in assay [1] was 27.5 µM (active); in assay [8], 72.1 µM (active); in assay [10], 145 µM (active); in [14] it was 12.2 µM (active); in assay [15], 13.5 µM (active); in assay [16], 26.6 µM (active). Further, the half-maximal activity concentration (AC50) in assay [17] was 9.05 µM (active). Further, the outcome in [11], in assay [3], in [4], in [6], in assay [7] and in assay [9] was inactive.
Consider `CSc1nc(NC2CC2)nc(NC(C)(C)C)n1`, for which the molecule was classed as inactive in assay [1], in assay [2], in [11], in assay [4], in [5] and in [12]. Further, the call in assay [6], in assay [7], in assay [9] and in assay [10] was inactive. Moreover, the AC50 in assay [8] was 12.1 µM (active).
